A selection follows.
aSyn UTR act: Activators via SNCA 5'UTR binding, MLPCN. 300,000 tested, 7.1% active. activity score, % (tested at 7.5 µM), hits read low. alpha-synuclein 5'UTR reporter, activators screen; in the data active means activity score below about -60%
Active calls of the source: *.

SMILES	aSyn UTR act
NCCNC(=O)c1c(NC(=O)c2ccccc2)sc2c1CCCC2	-125*
Cc1n[nH]c(=S)n1/N=C/c1ccc(OCc2ccc(Cl)cc2Cl)cc1	-82*
CC(C)NC(=O)CCc1nnc(Cc2cccc(C(F)(F)F)c2)o1	-95*
Cc1ccccc1-c1cc2nc(C)c(C)c(=O)n2[nH]1	-101*
CN(N=Nc1cccc([N+](=O)[O-])c1)c1cccc([N+](=O)[O-])c1	-82*
Cn1c(NC(=O)/C=C/c2ccco2)cc(=O)n(C)c1=O	-62*
O=C(Nc1cccnc1)c1ccc(CSc2ccccc2)cc1	-115*
O=C(CN1CCCC1)Nc1nnc(-c2cccs2)s1	-118*
Cc1cnc(C(=O)Nc2ccc(OC(F)(F)F)cc2)cn1	-239*
FC(F)Oc1ccc(NC(=S)NC2CCCCCCC2)cc1	-93*
CCOc1cccc(/C=N/NC(=S)Nc2cc(S(=O)(=O)N3CCOCC3)ccc2N2CCOCC2)c1O	81
O=[N+]([O-])c1ccc(S(=O)(=O)Nc2cccc(-c3ccc(N4CCOCC4)nn3)c2)cc1	-83*
O=C(c1ccccn1)c1cc2ccccc2n1S(=O)(=O)c1ccccc1	-91*
CC(C)(C)c1ccc(C(=O)c2c[nH]c(C(=O)O)c2)cc1	-102*
Cc1ccc(NC(=O)C2COc3ccccc3O2)c(C)c1 (centres undefined)	-110*
Cc1nnc(NC(=O)Nc2cccc(Cl)c2)s1	-122*
CC(=O)Nc1ccc(-c2csc(NCCc3ccccc3)n2)cc1	-141*
O=C(/C=C/c1ccccc1)c1c[nH]c2ccccc12	-98*
O=C(NN/C(=N/S(=O)(=O)c1ccc(Cl)cc1)c1ccccc1)c1ccc(O)cc1	-112*
N=c1oc2ccc(Cl)cc2cc1C(=O)Nc1ccc(F)cc1	-68*
CCOc1ccc(-c2csc(Cn3c(CN4CCN(C)CC4)nc4ccccc4c3=O)n2)cc1	-66*
Cc1ccc(/C=N/N=C/c2ccc(C)s2)s1	-199*
CN(C)S(=O)(=O)Oc1cccc(C(=O)Nc2cccc(Cl)c2)c1	-169*
Clc1ccc(/C=N\Nc2ccccc2)cc1	-67*
CNC(=O)C1CCN(S(=O)(=O)c2c(C)noc2/C=C/c2ccccc2F)CC1	-69*
SMILES	aSyn UTR act
Cc1cc2ncn(CCOc3ccccc3)c2cc1C	-168*
CCCC(=O)NC(c1ccc(C(C)C)cc1)c1ccc2cccnc2c1O (centres undefined)	83
CN(C)/C=N/c1ncnc2c1cnn2-c1ccc(C(F)(F)F)cn1	-84*
COc1cccc(/C=N/Nc2ncnc3c2ncn3Cc2ccccc2)c1O	102
O=C(CSc1nnc(-c2cccs2)o1)N1CCCCC1	-99*
CC1=NN(C(N)=S)C(=O)C1N=Nc1ccc(Cl)cc1Cl (centres undefined)	-184*
CC(=O)Nc1cccc(-c2nc3ccccc3s2)c1	-133*
O=C(NCC1COc2ccccc2O1)c1cccs1 (centres undefined)	-64*
Cc1ccccc1OCC(=O)O/N=C(\N)c1ccncc1	-103*
COc1ccc(-c2cc(-c3cc(C)ccc3O)[nH]n2)cc1	-249*
c1ccc(-c2nnc(-c3ccccn3)s2)nc1	78
CCN(CC)S(=O)(=O)c1ccc(N2CCOCC2)c(NC(=O)c2cc(-c3ccccn3)nc3ccccc23)c1	88
O=C(O)c1ccc2oc(SCC(=O)N3CCCCC3)nc2c1	-88*
Cc1c(/C(O)=C2/C(=O)C(=O)N(CCN3CCOCC3)C2c2cccs2)cnn1-c1ccccc1 (centres undefined)	-155*
CCCCCCCCOC(=O)c1c(CSC(=N)N)n(C)c2cc(Br)c(OC(C)=O)cc12	41
NC(=O)C1=NOC(CNc2ncc(C(F)(F)F)cc2Cl)C1 (centres undefined)	-72*
COc1ccc2c(C)nc(Nc3nc(-c4ccccc4)cc(=O)[nH]3)nc2c1	-635*
COC(=O)c1ccc(N=Cc2c(C(F)(F)F)[nH]n(C)c2=O)cc1	-65*
COc1cc(Cl)ccc1OCc1cc(C(=O)N2C[C@@H]3CCC[C@H]2C3)no1	-176*
CCn1cc(C(=O)Nc2ccc(Cl)cc2Cl)cn1	-72*
CC(=O)N1CCN(S(=O)(=O)c2cccc(C(=O)Nc3ccc(C)cn3)c2)CC1	-71*
O=c1[nH][nH]c(-c2ccccc2O)c1C(C[N+](=O)[O-])c1ccc(Cl)cc1Cl (centres undefined)	-83*
Clc1ccc(-c2nnsc2SCc2ccccc2)cc1	-75*
O=C(CSc1ncn[nH]1)Nc1nc(-c2ccccc2)ns1	-63*
O=C(Nc1ccc2c(c1)CCC2)C1CCCN(c2ncccn2)C1 (centres undefined)	-157*
SMILES	aSyn UTR act
O=C(NCC1CCCO1)c1c(O)c2ccccc2[nH]c1=O (centres undefined)	-140*
Cc1cc(OCc2cc(C(=O)N(C)C3CCOCC3)no2)cc(C)c1Cl	-128*
Cc1cc2oc(C(=O)Nc3c(C)n(C)n(-c4ccccc4)c3=O)c(C)c2cc1C	-63*
NNc1nc2c(F)cc(F)cc2s1	-164*
CCc1nnc(NC(=O)c2ccc3c(c2)C(=O)N(CC(C)C)C3=O)s1	-88*
COc1cccc(C(=O)Nc2ccccc2F)c1	-73*
COc1ccc(CCNC(=O)C2CC(c3ccccc3[N+](=O)[O-])=NO2)cc1 (centres undefined)	-95*
COC(=O)Cc1c(C)c2ccc(OCC(C)=O)c(C)c2oc1=O	-124*
CN(C)c1ccc(/C=N/NC(=S)NCc2ccccc2)cc1	-85*
Cc1ccccc1C(=O)N/N=C/c1ccc([N+](=O)[O-])s1	93
